Results: the supplement of paper PMC3334620
In all, about 33,000 sequences were measured (“E-score (-0.5 to 0.5)”: median about -0.0014, highest 2% from about 0.25 on). The sample holds the highest values, similar sequences and a random draw of the others, so the mix is not that of the screen.

Each sequence was assayed against T1, Cad1 (UniProt P24813) (assay: PBM E-score (8-mer binding enrichment) (E-score (-0.5 to 0.5)); higher = stronger / more preferred TF binding). Details: protein concentration: 100 nM; construct: GST-full length.
T1 sequence: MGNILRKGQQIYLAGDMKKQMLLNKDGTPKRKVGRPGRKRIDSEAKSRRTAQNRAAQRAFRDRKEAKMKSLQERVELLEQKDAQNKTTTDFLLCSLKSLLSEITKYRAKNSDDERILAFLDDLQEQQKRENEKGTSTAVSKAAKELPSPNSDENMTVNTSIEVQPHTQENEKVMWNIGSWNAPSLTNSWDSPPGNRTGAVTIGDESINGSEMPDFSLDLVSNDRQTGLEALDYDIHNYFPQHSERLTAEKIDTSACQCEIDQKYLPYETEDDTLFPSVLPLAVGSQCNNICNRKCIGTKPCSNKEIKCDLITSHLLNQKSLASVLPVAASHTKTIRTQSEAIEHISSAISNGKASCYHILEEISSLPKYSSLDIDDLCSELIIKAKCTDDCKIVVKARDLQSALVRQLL
How it was run: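 E-scores (a modified Wilcoxon-Mann-Whitney statistic) were assigned by the Universal PBM Analysis Suite to every ungapped eight-base word pooled with its reverse complement. The input came from universal all-10-mer Agilent arrays made double-stranded by primer extension and probed with GST-tagged yeast transcription factors at about 100-200 nM. Fluorescent anti-GST detected bound protein, and masliner normalised the scans.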
CGCATGTC was tested, and the “PBM E-score” value was 0.0303. With AAGGTCGT the “PBM E-score” value was 0.0718. CATTGGAA was tested, and the “PBM E-score” value was 0.0544. For CATTCGGC, the “PBM E-score” value was -0.0238. In the case of AATTATAG, the “PBM E-score” value is reported as 0.0146. With CATATTGC the “PBM E-score” value was -0.116. In the case of ACGCATGG, the “PBM E-score” value is reported as -0.215. With GGTAGTAA the “PBM E-score” value was -0.0434. CCTAATAG was tested, and the “PBM E-score” value was -0.0644. In the case of GGTGATTA, the “PBM E-score” value is reported as 0.236. In the case of ATGATGCA, the “PBM E-score” value is reported as 0.222. CAAATGGG was tested, and the “PBM E-score” value was 0.0861. CAGTGGAA was tested, and the “PBM E-score” value was -0.0557. In the case of CTAACGAA, the “PBM E-score” value is reported as 0.153. With TCGCGAAA the “PBM E-score” value was 0.168. With CAACATCG the “PBM E-score” value was 0.0708. In the case of GTTTGTCA, the “PBM E-score” value is reported as 0.317. In the case of ATGACTAC, the “PBM E-score” value is reported as -0.181. With AGCTATTA the “PBM E-score” value was 0.0722. With CACTAGAC the “PBM E-score” value was -0.0989. In the case of ACTTAGTA, the “PBM E-score” value is reported as 0.213. AAACCCAT was tested, and the “PBM E-score” value was 0.261. CATACACC was tested, and the “PBM E-score” value was 0.00325. For AGTAGATC, the “PBM E-score” value was -0.191. With CTACGGCC the “PBM E-score” value was -0.0892. With CGCACTAC the “PBM E-score” value was 0.0013. In the case of CGCTCAAA, the “PBM E-score” value is reported as 0.0635. AGCACTAC was tested, and the “PBM E-score” value was -0.0732. In the case of CACACTCG, the “PBM E-score” value is reported as 0.0692. For AGCATATC, the “PBM E-score” value was 0.025. In the case of CAATTCGA, the “PBM E-score” value is reported as -0.0688. With ATAAATAC the “PBM E-score” value was 0.252. For AAACTCAA, the “PBM E-score” value was 0.163. For GAATCTGC, the “PBM E-score” value was 0.014. With ATGACAAC the “PBM E-score” value was 0.183. In the case of ATAATACC, the “PBM E-score” value is reported as 0.215. In the case of AAAATTAT, the “PBM E-score” value is reported as 0.285. ATTTCTCC was tested, and the “PBM E-score” value was -0.0308. In the case of CCGTCTAG, the “PBM E-score” value is reported as -0.128. For AAGCACAC, the “PBM E-score” value was -0.0239. For CAACGTTC, the “PBM E-score” value was -0.009. In the case of ACTGACAT, the “PBM E-score” value is reported as -0.0482. With ACAAATGT the “PBM E-score” value was 0.0516. For CTTATATA, the “PBM E-score” value was 0.331. CCAATTTC was tested, and the “PBM E-score” value was 0.105. For CCCGCCGG, the “PBM E-score” value was -0.00326. In the case of TCTAAAAA, the “PBM E-score” value is reported as -0.0235. CTTATTTC was tested, and the “PBM E-score” value was 0.304. With GCAATTGC the “PBM E-score” value was 0.33. In the case of AATCCGGC, the “PBM E-score” value is reported as 0.104. With AGCGGACC the “PBM E-score” value was -0.113. In the case of GACAAATC, the “PBM E-score” value is reported as 0.306. With ACTAGGAT the “PBM E-score” value was -0.0418. With TATATAAA the “PBM E-score” value was 0.23. For ACAAATTG, the “PBM E-score” value was 0.202. For CAATCCTA, the “PBM E-score” value was -0.015. With ACAAACAG the “PBM E-score” value was 0.0175. For GGAGCAAC, the “PBM E-score” value was -0.0625. For AAGACAAG, the “PBM E-score” value was 0.0865. In the case of CAACGCGA, the “PBM E-score” value is reported as 0.157. In the case of AGTACGAA, the “PBM E-score” value is reported as 0.22. CTCCACCA was tested, and the “PBM E-score” value was -0.193. For CGTTCGTC, the “PBM E-score” value was 0.248. GTTTGTTA was tested, and the “PBM E-score” value was 0.202. For ATGTAATA, the “PBM E-score” value was 0.334. For CATATCAA, the “PBM E-score” value was 0.259. GCGATCGC was tested, and the “PBM E-score” value was 0.241. For ACGGCGCT, the “PBM E-score” value was -0.0736. AGCGCGCG was tested, and the “PBM E-score” value was 0.311. With GATCGCGA the “PBM E-score” value was 0.132. With CATATCAG the “PBM E-score” value was -0.00093. In the case of ATTTAGTA, the “PBM E-score” value is reported as 0.293. In the case of GTATTAAA, the “PBM E-score” value is reported as 0.0777. CAAATATC was tested, and the “PBM E-score” value was 0.261. CACACAGC was tested, and the “PBM E-score” value was 0.107. For ATCGTGCC, the “PBM E-score” value was 0.102. CCTGGAAA was tested, and the “PBM E-score” value was -0.0814. For CATAAGCC, the “PBM E-score” value was 0.0914. CATTGTAC was tested, and the “PBM E-score” value was 0.0995. ACATAAGC was tested, and the “PBM E-score” value was 0.107. For ATAGATTG, the “PBM E-score” value was 0.0192. For CGAACCGA, the “PBM E-score” value was 0.262. With GGTTGGTA the “PBM E-score” value was 0.101. GTTCATGA was tested, and the “PBM E-score” value was 0.262. With ACACCTGC the “PBM E-score” value was 0.0761. In the case of ATTTGGAG, the “PBM E-score” value is reported as -0.204. For AACATAAC, the “PBM E-score” value was 0.135. ATGCATCA was tested, and the “PBM E-score” value was 0.308. GGTCGACC was tested, and the “PBM E-score” value was 0.263. For CCATATTA, the “PBM E-score” value was 0.148. CACTGGCG was tested, and the “PBM E-score” value was -0.0107. With CTTATATC the “PBM E-score” value was 0.0947. For CATAATCA, the “PBM E-score” value was 0.175. For AAATCCAA, the “PBM E-score” value was 0.115. For ATAAGAAT, the “PBM E-score” value was 0.284. CCATCCAG was tested, and the “PBM E-score” value was -0.0345. With ATTCGTAA the “PBM E-score” value was 0.26. For CATAATGA, the “PBM E-score” value was 0.0454. In the case of CACGCTCA, the “PBM E-score” value is reported as 0.261. For CATCGTGC, the “PBM E-score” value was 0.162. For AAAGTCGA, the “PBM E-score” value was -0.0137. In the case of CTGGAATC, the “PBM E-score” value is reported as -0.0416. GCGCATCC was tested, and the “PBM E-score” value was -0.0757. CCACACGC was tested, and the “PBM E-score” value was 0.131. ATGGTCGC was tested, and the “PBM E-score” value was -0.127. TAGGTCGA was tested, and the “PBM E-score” value was 0.131. In the case of ATAAATTA, the “PBM E-score” value is reported as 0.364. AGTGTTAA was tested, and the “PBM E-score” value was 0.255. In the case of CTTAATTC, the “PBM E-score” value is reported as 0.177. With ACTTATAT the “PBM E-score” value was 0.202. With GTGCGCAA the “PBM E-score” value was 0.0688. ACTCGCGA was tested, and the “PBM E-score” value was 0.271. With AATAATTC the “PBM E-score” value was 0.18. In the case of CGCAACAA, the “PBM E-score” value is reported as 0.0963. With CGATCCGA the “PBM E-score” value was 0.251. For AACCGCTT, the “PBM E-score” value was 0.0439. For CTAACACC, the “PBM E-score” value was -0.0338. For ATTATTCC, the “PBM E-score” value was 0.131. In the case of GATAAATA, the “PBM E-score” value is reported as 0.123. In the case of ATACTCTG, the “PBM E-score” value is reported as 0.0457. In the case of CCCACCCC, the “PBM E-score” value is reported as 0.0432. With GCTAATTA the “PBM E-score” value was 0.306. For TTATTAAA, the “PBM E-score” value was 0.307. For TCGCGAGA, the “PBM E-score” value was 0.165. ATAATCTA was tested, and the “PBM E-score” value was 0.185. With TATATATA the “PBM E-score” value was 0.377. In the case of ATAAGCAA, the “PBM E-score” value is reported as 0.296. With GTATTAAC the “PBM E-score” value was -0.0392. In the case of GAACAACA, the “PBM E-score” value is reported as -0.043. In the case of AAACTTAC, the “PBM E-score” value is reported as 0.0226. In the case of AAAGGACA, the “PBM E-score” value is reported as -0.0819. ATCGCGCC was tested, and the “PBM E-score” value was 0.143. In the case of ACATATTA, the “PBM E-score” value is reported as 0.317. For CATTTATC, the “PBM E-score” value was 0.15. In the case of AGAACCAA, the “PBM E-score” value is reported as -0.131. In the case of GACTAACA, the “PBM E-score” value is reported as 0.218. In the case of AACTTATT, the “PBM E-score” value is reported as 0.142. In the case of CCTGATGA, the “PBM E-score” value is reported as 0.0887. ATAAGCGA was tested, and the “PBM E-score” value was 0.287. For TGTATACA, the “PBM E-score” value was 0.272. For CTCGGATA, the “PBM E-score” value was 0.193. With GTATTCAA the “PBM E-score” value was 0.14. ATTATATA was tested, and the “PBM E-score” value was 0.306. For AATTACAG, the “PBM E-score” value was 0.161. CCCCTGCA was tested, and the “PBM E-score” value was -0.246. With ACTAATAG the “PBM E-score” value was 0.325. In the case of AAACATAT, the “PBM E-score” value is reported as 0.25. In the case of CCGATTGC, the “PBM E-score” value is reported as 0.25. In the case of CACTGGCA, the “PBM E-score” value is reported as -0.0733. In the case of ATCGCGCA, the “PBM E-score” value is reported as 0.0635. CTCACCGA was tested, and the “PBM E-score” value was -0.12. With CATGTGCG the “PBM E-score” value was 0.173. For GACGTATC, the “PBM E-score” value was -0.107. For TATGTGGA, the “PBM E-score” value was 0.146. In the case of TATAGTAA, the “PBM E-score” value is reported as 0.294. In the case of GACACTGC, the “PBM E-score” value is reported as -0.0407. With GTATAAAA the “PBM E-score” value was 0.18. With CTAACCTA the “PBM E-score” value was -0.129. With CCAGCCAG the “PBM E-score” value was -0.207. AGTAATTG was tested, and the “PBM E-score” value was 0.0751. For ATTATATC, the “PBM E-score” value was 0.0433. With ACGGAACC the “PBM E-score” value was 0.218. In the case of CGATCCCG, the “PBM E-score” value is reported as -0.265. For ATATGATA, the “PBM E-score” value was 0.285. With ATCGTAGC the “PBM E-score” value was 0.0921. With CACTTCGG the “PBM E-score” value was -0.0116. AGTTTTGG was tested, and the “PBM E-score” value was 0.127. With CGCGCGCC the “PBM E-score” value was 0.254. AACTTGAC was tested, and the “PBM E-score” value was 0.0523. GAATATAA was tested, and the “PBM E-score” value was 0.0963. TTGACAAA was tested, and the “PBM E-score” value was 0.294. CATCAGCA was tested, and the “PBM E-score” value was 0.01.
